Results published in PubChem BioAssay (NCATS).
Results filed as inconclusive are left out. Calls of active or inactive are those of the source. The call rests on the fitted dose curve; in most records, active means well fitted curve in the direction sought with a large enough effect; inconclusive means small, poorly fitted or top-dose-only effect, or another doubt; inactive means no such curve, though single readings can be large; an effect the other way counts as inactive or inconclusive.

How the values were obtained:
[1] = SW1088 Cancer Cell Toxicity qHTS against the NCATS CANVASS Library (AID 1347350); further: nearly all actives have a fitted effect of over 75% in size
How it was run: (§1)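 Quantitative HTS format: an 11-concentration series was applied to 1000 cells/well following a 4-hour attachment. Cultures ran 72 hours before ATP luminescence detection by CellTiter-Glo.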

[2] = U-118MG Cancer Cell Toxicity qHTS against the NCATS CANVASS Library (AID 1347351)
How it was run: as §1

[3] = COV-362 Cancer Cell Toxicity qHTS against the NCATS CANVASS Library (AID 1347352)
How it was run: (§2)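 First, 1000 cells go into each well and rest for 4 hours. Next, an 11-point dilution range is pinned in. Plates then incubate 72 hours before CellTiter-Glo addition and luminescence reading.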

[4] = A2780 Cisplatin Sensitive Ovarian Cancer Cell Toxicity qHTS against the NCATS CANVASS Library (AID 1347353); conditions: A2780 ovarian cancer viability, ATPLite luminescence, 72 h; at 46.1 µM (top of the series); further: nearly all actives have a fitted effect of over 60% in size
How it was run: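 Cells are plated at 750 per well and rest for 4 hours. Compounds are added across eleven concentrations, and incubated 72 hours before ATP is quantified by luminescence.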

[5] = UWB1.289-WTBRCA1 Cancer Cell Toxicity qHTS against the NCATS CANVASS Library (AID 1347354); conditions: UWB1.289-WTBRCA1 viability, CellTiter-Glo luminescence, 72 h; at 38.3 µM (top of the series)
How it was run: as §2

[6] = HEK-293 Cancer Cell Toxicity qHTS against the NCATS CANVASS Library (AID 1347355); further: nearly all actives have a fitted effect of over 65% in size
How it was run: as §2

[7] = HPAF-II 24hr Apoptosis Induction qHTS against the NCATS CANVASS Library (AID 1347356)
How it was run: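 Cells seeded at 500 per well, then compounds pin-transferred in an 11-point concentration series. After 24 hours at 37 degrees C, Caspase-Glo 3/7 was added and luminescence measured following 15 min at room temperature.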

[8] = HEK293 18hr Apoptosis Induction qHTS against the NCATS CANVASS Library (AID 1347357)
How it was run: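 Caspase-Glo 3/7 luminescence (15 min, room temperature) measured apoptosis after an 18-hour, 37 degrees C exposure of HEK293 cells (500 cells/well) to compounds in 11 points.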

[9] = HPAF-II 12hr Apoptosis Induction qHTS against the NCATS CANVASS Library (AID 1347358)
How it was run: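 Cells plated at 500 per well are dosed with compound and incubated 12 hours at 37 degrees C. Caspase-Glo 3/7 reagent is added and, after 15 min at room temperature, luminescence proportional to caspase activity is measured.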

[10] = HEK293 24hr Apoptosis Induction qHTS against the NCATS CANVASS Library (AID 1347359)
How it was run: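 Caspase-3/7 activation measured as luminescence from the DEVD-based Caspase-Glo reagent, 15 min at room temperature, following 24-hour compound treatment of HEK293 cells.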

[11] = HPAF-II 18hr Apoptosis Induction qHTS against the NCATS CANVASS Library (AID 1347360)
How it was run: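 Caspase-3/7 activation was measured with luminescent Caspase-Glo 3/7 reagent (15 min, RT) in HPAF-II cancer cells (500 cells/well). Before detection, cells had been treated for 18 h at 37 C with compounds (11 points).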

[12] = HEK293 12hr Apoptosis Induction qHTS against the NCATS CANVASS Library (AID 1347361)
How it was run: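 HEK293 cells (500/well, DMEM + 10% FBS) were exposed to natural products across an 11-point series for 12 hours at 37 degrees C. Caspase-3/7 activity was then measured with DEVD luciferase luminescence after 15 min at room temperature.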

[13] = system: NAD(P)H diaphorase (Clostridium kluyveri); assay: Diaphorse counterscreen qHTS: Assay Interference Panel against the NCATS CANVASS Library (AID 1347362)
How it was run: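 Counterscreen for coupling-enzyme interference: resorufin fluorescence from resazurin/NADH turnover, read after 5 min at room temperature. Compounds were tested over an 11-point series after 15 min dark preincubation with diaphorase in PBS-Tween.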

[14] = target: Luciferin 4-monooxygenase (Photinus pyralis) (UniProt P08659); assay: Firefly luciferase counterscreen qHTS: Assay Interference Panel against the NCATS CANVASS Library (AID 1347363)
How it was run: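 Luminescence inhibition readout: compounds (11-point qHTS) sat 15 min at room temperature with substrate mix (0.013 mM luciferin and ATP), then firefly luciferase was added and signal read 5 min later.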

[15] = KB-8-5-11 Cancer Cell Toxicity qHTS against the NCATS CANVASS Library (AID 1347364); further: nearly all actives have a fitted effect of over 75% in size
How it was run: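 Terse: KB-8-5-11, 500 cells/well, 72 hr, 37C/5% CO2, 11-pt titration, CellTiter-Glo readout; confirmatory runs ± 1uM tariquidar in medium.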

[16] = SDT Cancer Cell Toxicity qHTS against the NCATS CANVASS Library (AID 1347365);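 further: SDT canine glioma cells 500 per well in 1536 well plates; nearly all actives have a fitted effect of over 60% in size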
How it was run: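 Cytotoxicity is measured from cellular ATP: compounds in an 11-point concentration series are pinned onto SDT cells, incubated 72 hr at 37C, then CellTiterGlo is added and luminescence read.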

[17] = KB-3-1 Cancer Cell Toxicity qHTS against the NCATS CANVASS Library (AID 1347366); conditions: KB-3-1 viability, CellTiter-Glo luminescence, 72 h; at 46.1 µM (top of the series); further: nearly all actives have a fitted effect of over 75% in size
How it was run: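 CellTiter-Glo luminescence measured viability after 72 h at 37C. KB-3-1 cells were seeded at 500 per well in DMEM/10% FBS.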

[18] = qHTS for ATAD5 Agonist screened against the NCATS CANVASS Library (AID 1347367);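 further: luciferase reporter driven by ATAD5 which rises upon DNA damage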
How it was run: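 Genotoxicity via ATAD5-luciferase luminescence after 16 h compound exposure (11-point series) at 37C in HEK293T-ATAD5 cells. CellTiter-Fluor viability read precedes the luminescence read; MMS serves as positive control.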

[19] = G06 Cancer Cell Toxicity qHTS against the NCATS CANVASS Library (AID 1347368); further: nearly all actives have a fitted effect of over 60% in size
How it was run: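 Cells were plated at 500 per well, then compounds were added over an 11-point range. After 72 hr at 37C, CellTiterGlo was added and luminescence measured as ATP content.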

[20] = MCF7 Cancer Cell Toxicity qHTS against the NCATS CANVASS Library (AID 1347369); conditions: MCF7 viability, ATP luminescence (CellTiter-Glo), 72 h; at 46 µM (top of the series)
How it was run: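 Cytotoxicity was measured as CellTiterGlo luminescence (ATP) after 72 h at 37 °C. The cells were MCF7 at 500 per well, with an 11-point compound concentration series.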

Measured: outcome

Sequence of Luciferin 4-monooxygenase (Photinus pyralis) (P08659 whole entry, looked up): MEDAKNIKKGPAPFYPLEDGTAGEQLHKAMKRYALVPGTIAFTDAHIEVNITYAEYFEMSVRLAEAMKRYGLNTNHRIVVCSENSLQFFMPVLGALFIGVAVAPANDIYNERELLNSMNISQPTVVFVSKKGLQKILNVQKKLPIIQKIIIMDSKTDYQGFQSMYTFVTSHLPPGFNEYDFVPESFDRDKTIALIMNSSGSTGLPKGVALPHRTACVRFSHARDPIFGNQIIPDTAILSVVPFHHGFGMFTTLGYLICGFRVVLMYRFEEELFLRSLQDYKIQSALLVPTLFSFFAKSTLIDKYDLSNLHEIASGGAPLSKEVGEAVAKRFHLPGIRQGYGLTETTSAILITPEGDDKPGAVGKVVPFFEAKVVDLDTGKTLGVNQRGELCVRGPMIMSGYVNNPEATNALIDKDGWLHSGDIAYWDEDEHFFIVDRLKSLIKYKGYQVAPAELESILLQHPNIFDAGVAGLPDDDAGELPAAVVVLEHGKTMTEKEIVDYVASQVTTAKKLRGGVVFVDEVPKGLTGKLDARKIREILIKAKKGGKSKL

CN(C)CCc1c[nH]c2ccccc12
inactive: [1] | [2] | [3] | [4] | [5] | [6] | [7] | [8] | [9] | [10] | [11] | [12] | [13] | [14] | [15] | [16] | [17] | [18] | [19] | [20]
